High-throughput results deposited in PubChem by National Center for Advancing Translational Sciences (NCATS).
HT1080-NT tox – kills 2HG-producing HT-1080-NT fibrosarcoma cells; AID 686970; Potency, µM (doses to about 46.1 µM), hits mostly cytotoxic; HT-1080-NT fibrosarcoma viability, CellTiter-Glo ATP luminescence, 48 h; hit rate 1.6% among 360,000;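 further: NT is the 2HG producing partner of a matched IDH1 knockdown line; nearly all actives have a fitted effect of over 55% in size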
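Compounds were tested in concentration-response format on HT-1080-NT cells for 48 hours at 37 degrees C. Cell viability came from CellTiter-Glo luminescence; curves were classified by r2, response magnitude and activity.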
IL1B secr inh – inhibitors of inflammasome signaling (IL-1 beta secretion); activity change, % at 57.5 µM; AID 743279; THP-1 LPS/ATP IL-1B secretion, AlphaLISA, 16 h; stronger effect = lower value; hit rate 4.7% among 360,000; in the data active means activity change below about -50%; inconclusive means mostly about -30% to -49%
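Secreted IL-1B measured by AlphaLISA bead assay after 16 h compound exposure of THP-1 cells; compounds (final up to 57.5 uM) added 1 h before LPS (250 ng/mL) and ATP (1.25 mM) stimulation; lower signal means less secretion.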
ELG1 DNA repair – ELG1-dependent DNA repair inhibition; HEK293T ELG1-luciferase reporter, luminescence, 16 h; DNA damage induced by 5-fluorouridine; Potency, µM (doses to about 46.1 µM), usual class: inhibitors; hit rate 2.3% among 330,000; AID 504467; further: nearly all actives have a fitted effect of over 55% in size
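Cells (2,000 per well) received 5-fluorouridine plus test compound or DMSO and were incubated 16 hr at 37 °C, 5% CO2. Luciferase activity was read by luminescence 30 min after ONE-Glo addition; signal suppression marked inhibition of damage-induced ELG1 function.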
DT40 TDP1 CPT – DT40-hTDP1 cell growth loss with CPT; chicken DT40 Tdp1-/-;hTDP1 cells + 20 nM CPT, ATP luminescence, 48 h; Potency, µM (titrated, usually from 46.2 µM), actives largely listed as inhibitors; hit rate 12% among 420,000; further: nearly all actives have a fitted effect of over 55% in size
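Cell growth measured by CellTiter-Glo luminescence after a minimum 48 h, 37 C compound exposure with 20 nM CPT in Tdp1-knockout DT40 cells stably expressing hTDP1, seeded 400/well; qHTS titration format.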
HT1080 IDH1KD tx – toxicity to HT-1080 IDH1 knockdown cells (counter line) | HT-1080 IDH1 knockdown viability, ATP luminescence, 48 h | Potency, µM (top dose mostly 46.1 µM), hits mostly cytotoxic | hit rate 2% among 360,000 | AID 686971
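Viability of IDH1-knockdown HT-1080 fibrosarcoma cells was assessed by CellTiter-Glo after 48 h at 37 °C with titrated compound; concentration-effect curves were classified by fit quality and response size.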
TDP1 cell noCPT – qHTS for Inhibitors of human tyrosyl-DNA phosphodiesterase 1 (TDP1): qHTS in cells in absence of CPT; hit rate 15% among 420,000; Potency, µM (series often up to 46.2 µM), most hits filed as inhibitors; DT40 Tdp1-/- hTDP1 cells, no CPT, ATP luminescence, 48 h; further: nearly all actives have a fitted effect of over 55% in size
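A cellular qHTS used chicken DT40 cells lacking endogenous Tdp1 but carrying stably transfected human TDP1. Compounds were applied without camptothecin, and cell growth kinetics were judged by ATP-dependent luminescence after ≥48 hr.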
Hits are given with their value; – = inactive; ? = inconclusive; · = not tested or not shown; [ ] = dose if it differs, or a comment. This is a sample that favours compounds with a hit; in the whole collection about 19% have one here. Unless noted, the call rests on the fitted dose curve; in most records, active means well fitted curve in the direction sought with a large enough effect; inconclusive means small, poorly fitted or top-dose-only effect, or another doubt; inactive means no such curve, though single readings can be large; an effect the other way counts as inactive or inconclusive.

SMILES	HT1080-NT tox	IL1B secr inh	ELG1 DNA repair	DT40 TDP1 CPT	HT1080 IDH1KD tx	TDP1 cell noCPT
CC1=C(C(=O)OC(C)C)C(c2cccc(F)c2)n2ncnc2N1 (configuration not stated)	–	–	–	15µM	–	16µM
O=C(/C=C/c1ccccc1)OCc1ccccc1	·	·	·	?	·	–
COc1ccccc1C(=O)c1c(N)c(-c2nc(-c3ccccc3)cs2)c2ccccn12	·	·	·	18.4µM	·	20.6µM
CCOC(=O)c1nc(NCc2cccc(OC)c2)c2ccccc2n1	–	–	?	?	–	16.4µM
C=CCNC(=O)COc1ccc(S(=O)(=O)NC2CCCCC2)cc1	–	–	–	?	–[9.24 µM]	–
Cc1nn(S(=O)(=O)c2ccc(C(C)(C)C)cc2)c(C)c1S(=O)(=O)N1CCC(C)CC1	·	·	·	–	·	–
O=C(NCc1nc2ccccc2[nH]1)C1=C[C@H](c2ccc(C(F)(F)F)cc2)C[C@H](OCCCCO)O1	–	–	·	?	–	?
C#CCOC(=O)CN1C(=O)c2cccc3cccc(c23)C1=O	–	–	–	–	–	–
CC(C)NC(=O)c1cn(C2CCCN(C(=O)c3cc4ccccc4oc3=O)C2)nn1 (configuration not stated)	·	·	·	–[9.04 µM]	·	–
CC(=O)Nc1ccc(S(=O)(=O)Nc2ccc3c(c2)OCO3)cc1	–	–	–	–	–	?
CCN(C(=O)CN1C(=S)NC(C)(C)CC1C)c1ccc(C)c(C)c1 (configuration not stated)	–	–	–	14.6µM	–	23.1µM
COc1ccc(/C=N/NC(=O)c2[nH]c3ccc(Br)cc3c2-c2ccccc2)c(C(=O)O)c1OC	23.1µM	–	?	–	23.1µM	–
Cc1ccc(-n2c(C)cc(/C=C3\SC(=O)NC3=O)c2C)cc1	–	–	?	–	–	–
CCOCCCn1c(SCC(=O)Nc2ccccc2Cl)nc2c(oc3ccccc32)c1=O	·	·	·	?	·	7.3µM
CCOC(=O)c1sc2nc(CC(=O)OC)nc(N3CCN(c4ccc(OC)cc4)CC3)c2c1C	–	–	?	23µM	?	23µM
Cc1ccc(C)n1-c1nnc(N2CCC(C(=O)NCCCN3CCN(C)CC3)CC2)s1	–	?	–	25.9µM	–	?
COc1ccc(CCNC(=O)c2nc(-c3ccc(Cl)cc3)n3c2CCCCC3)c(OC)c1	·	·	·	10µM	·	9.2µM
CCOc1ccc(C(c2c(NC(=O)c3ccco3)sc(C)c2C)N2CCOCC2)cc1 (configuration not stated)	–[9.24 µM]	?	–	23.1µM	–	?
COCc1cc(CN2CCCC(C(=O)Nc3ccc(-c4ccco4)cc3)C2)ccc1OC (configuration not stated)	?	–	–	?	?	?
Cc1ccc(NC(=O)CN(C)S(=O)(=O)c2cccc3cccnc23)cc1	–	–	–	–	–	?
COC(=O)c1cc2oc3ccccc3c2n1CC(=O)Nc1ccc(F)c(Cl)c1	·	·	·	–	·	–
OC1(c2ccccc2F)CCN(Cc2nnnn2Cc2ccc(F)cc2)CC1	–	–	–	–	–	–
O=C(Nc1cccc2ncccc12)c1cc([N+](=O)[O-])ccc1Cl	?	-88	?	?	–	?
OCC(O)/C=N/Nc1nc(N2CCCCC2)nc(N2CCCCC2)n1 (configuration not stated)	–	–	–	–	–	–
COc1ccc(CN2CCN(C(C)=O)CC2)cc1OC1CCN(C(=O)c2ccc3ccccc3n2)CC1	·	·	·	–[9.04 µM]	·	–
SMILES	HT1080-NT tox	IL1B secr inh	ELG1 DNA repair	DT40 TDP1 CPT	HT1080 IDH1KD tx	TDP1 cell noCPT
CCCCn1c(O)c(N=NC(=O)c2ccncc2)c2cc(Br)ccc21	–	–	?	?	–	?
O=C(CSc1nccn(-c2ccc3c(c2)OCCO3)c1=O)Nc1ccccc1	–	–	–	?	–	?
CCN(CC)C(=O)c1cccc(-c2csc(C(O)c3ccc(OC)cc3)n2)c1 (configuration not stated)	–	–	·	16.4µM	?	18.4µM
C[C@H]1C(O)[C@@]23CCC4C5(C=[N+](CCO)C[C@]4(C)CCC5)C2C[C@@H]1C3 (some centres not stated)	·	·	·	–[9.04 µM]	·	–[9.04 µM]
CCOc1ccc(Nc2nc(C)c(NC(=O)c3ccc(C)cc3)c(Nc3ccc(OCC)cc3)n2)cc1	·	·	·	1.3µM	·	2.59µM
O=c1oc2cc(Oc3c([N+](=O)[O-])cc(C(F)(F)F)cc3[N+](=O)[O-])ccc2c2c1CCCC2	?	-82.2	–	8.2µM	–	13µM
Cc1ccc(S(=O)(=O)NCC(=O)NCC(=O)N(C)Cc2ccc(Br)s2)cc1C	–	–	·	?	–	?
O=C(CCS(=O)(=O)c1cccs1)Nc1ccc(C(=O)NCc2cccs2)cc1	–	–	16µM	–	–	–
Cc1nn(-c2cc(C(F)(F)F)ccc2Cl)c2nc(C(Cl)(Cl)Cl)[nH]c(=O)c12	–	–	21µM	–	–	–
Clc1cccc(-c2nc3ccc(Br)cn3c2Cc2ccccc2)c1	–	–	·	?	–	?
Cc1cccc(-c2nc3c4ccccc4nc(NCc4ccc(Cl)cc4)n3n2)c1	·	·	·	–	·	–
COc1cc2c(cc1OC)CN(c1ccc(-c3ccccc3OC)nn1)CC2	–	·	?	?	–	23µM
CCOC(=O)C(=CNc1ccc(N2CCCCC2)c(S(=O)(=O)Nc2ccccc2OC)c1)C(=O)OCC	–	–	·	3.7µM	–	5.8µM
COc1ccc(S(=O)(=O)N2CCC(O)(c3ccc(Cl)cc3)CC2)cc1	–	?	?	–	?	–
O=S(=O)(Nc1cccc2cccnc12)c1ccc(S(=O)(=O)N2CCCC2)cc1	2µM	-71.4	–	16.4µM	1.26µM	13µM
CS(=O)(=O)Nc1ccc(-c2cnc3cccnn23)cc1	–	–	·	?	–	?
Cc1[nH]nc(C(=O)NN=Cc2ccccc2Cl)c1N=NN(C)C	20.6µM	–	·	9.2µM	23.1µM	6.51µM
CCCCn1c(N)c(N(CC(C)C)C(=O)CN2C(=O)NC3(CCC(C(C)(C)CC)CC3)C2=O)c(=O)[nH]c1=O (configuration not stated)	–	–	·	–	–	–
Nc1c(NC2CCCCC2)c2ccccc2oc1=O	–	–	–	?	?	16µM
CCOC(=O)c1c(CCl)nc2ccccc2c1C	–	–	–	?	–	?
CC1CCCCN1CCCNC(=O)c1cc(Sc2ccc(Cl)cc2)nc2ccccc12 (configuration not stated)	·	·	·	18µM	·	21µM
